# Source: the OligoGym collection
# Molecular target: HAX1
# Assay: pooled miR-30 sensor sort-seq; sequence = guide strand
# Conditions: shRNA
# Also: reference of the scale not given here.
row,Sequence,sensor-assay potency score (higher = more potent)
1,TCACTGTCCACCACAGTCCGGC,-0.474
2,ACTTCTTGCATCACTCTCCAAG,-1.46
3,TTCACTATTCCACATATCCAAG,-1.52
4,TTGGTCACAGAGATGCTCTTGA,0.864
5,TTAGTGATCTTGGTCACAGAGA,-0.982
6,TACTTAAGCATTGAGTCCCGAA,-0.493
7,TACTAGGTCATCAAAGCCGAAG,-1.1
8,TTATCGTGGAAACGTATCCCTC,-1.22
9,TGCTATTGAAATCTCGTACTAG,0.119
10,TATTGAAATCTCGTACTAGGTC,-0.361
11,TAGGACTGCTATCTGCTTCGTG,0.298
12,TTACTGTAGTCTCTGTCCGGCC,-0.884

# Molecular target: HBA1
# Assay: as above
# Conditions: shRNA
row,Sequence,sensor-assay potency score (higher = more potent)
1,AAGGGGCAAGAAGCATGGCCAC,-1.79
2,TTCAAAGACCACGGGGGTACGG,-1.1
3,TCAAAGACCACGGGGGTACGGG,-0.714
4,ACGGGGGTACGGGTGCAGGAAG,-2.14
5,ACCACGGGGGTACGGGTGCAGG,-2.46
6,TACGGGTGCAGGAAGGGGAGGA,-0.675
7,CAGGAAGGGGAGGAGGGGCTGG,-1.95
8,AAAGACCACGGGGGTACGGGTG,-1.54
9,AAGACCACGGGGGTACGGGTGC,-0.867

# Molecular target: HBA2
# Assay: as above
# Conditions: shRNA
row,Sequence,sensor-assay potency score (higher = more potent)
1,AAGTTGACCGGGTCCACCCGAA,-0.435
2,TATTCAAAGACCAGGAAGGGCC,-0.938
3,TGGCTTAGGAGCTTGAAGTTGA,-0.42
4,AGACCAGGAAGGGCCGGTGCAA,-1.65
5,AAGTAGGTCTTGGTGGTGGGGA,-0.536
6,AGGAAGGGCCGGTGCAAGGAGG,-2.16
7,AGGGCCGGTGCAAGGAGGGGAG,-1.98
8,TTTATTCAAAGACCAGGAAGGG,-0.785
9,AAGGGCCGGTGCAAGGAGGGGA,-0.735
10,TTGGGAGGCCCAGCGGGCAGGA,-2
11,AAGACCAGGAAGGGCCGGTGCA,-1.15
12,TTCAAAGACCAGGAAGGGCCGG,-0.416
13,TCAAAGACCAGGAAGGGCCGGT,0.259
14,TTATTCAAAGACCAGGAAGGGC,-1.06
15,TGCAAGGAGGGGAGGAGGGCCC,-1.68

# Molecular target: HBB
# Assay: as above
# Conditions: shRNA
row,Sequence,sensor-assay potency score (higher = more potent)
1,TCACTCAGTGTGGCAAAGGTGC,-1.09
2,ATCAGGAGTGGACAGATCCCCA,-1.55
3,TAGACCACCAGCAGCCTGCCCA,-0.865
4,TTCTTTGCCAAAGTGATGGGCC,-0.0247
